For test [1], the target named is Platelet-derived growth factor receptor beta (Homo sapiens) (UniProt P09619). The note with it: at 1 µM.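 Also: each value is a mean percent inhibition.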
Test [2] has as its target Tyrosine-protein kinase FRK (Homo sapiens) (UniProt P42685). The note with it: at 0.1 µM.
The target is the same in test [3]. The following applies: at 1 µM.
Test [4] deals with Protein-tyrosine kinase 2-beta (Homo sapiens) (UniProt Q14289). The note with it: at 0.1 µM.
For test [5] the target is unchanged. The note with it: at 1 µM.
Test [6] concerns the target Proto-oncogene tyrosine-protein kinase receptor Ret (Homo sapiens) (UniProt P07949). The following applies: at 0.1 µM.
The target is the same in test [7]. The note with it: at 1 µM.
The test system of test [8] is Proto-oncogene tyrosine-protein kinase receptor Ret (Homo sapiens), P07949 [V804L]. The note with it: at 0.1 µM.
Chain of Proto-oncogene tyrosine-protein kinase receptor Ret (Homo sapiens), P07949 [V804L] (P07949 whole entry V804L): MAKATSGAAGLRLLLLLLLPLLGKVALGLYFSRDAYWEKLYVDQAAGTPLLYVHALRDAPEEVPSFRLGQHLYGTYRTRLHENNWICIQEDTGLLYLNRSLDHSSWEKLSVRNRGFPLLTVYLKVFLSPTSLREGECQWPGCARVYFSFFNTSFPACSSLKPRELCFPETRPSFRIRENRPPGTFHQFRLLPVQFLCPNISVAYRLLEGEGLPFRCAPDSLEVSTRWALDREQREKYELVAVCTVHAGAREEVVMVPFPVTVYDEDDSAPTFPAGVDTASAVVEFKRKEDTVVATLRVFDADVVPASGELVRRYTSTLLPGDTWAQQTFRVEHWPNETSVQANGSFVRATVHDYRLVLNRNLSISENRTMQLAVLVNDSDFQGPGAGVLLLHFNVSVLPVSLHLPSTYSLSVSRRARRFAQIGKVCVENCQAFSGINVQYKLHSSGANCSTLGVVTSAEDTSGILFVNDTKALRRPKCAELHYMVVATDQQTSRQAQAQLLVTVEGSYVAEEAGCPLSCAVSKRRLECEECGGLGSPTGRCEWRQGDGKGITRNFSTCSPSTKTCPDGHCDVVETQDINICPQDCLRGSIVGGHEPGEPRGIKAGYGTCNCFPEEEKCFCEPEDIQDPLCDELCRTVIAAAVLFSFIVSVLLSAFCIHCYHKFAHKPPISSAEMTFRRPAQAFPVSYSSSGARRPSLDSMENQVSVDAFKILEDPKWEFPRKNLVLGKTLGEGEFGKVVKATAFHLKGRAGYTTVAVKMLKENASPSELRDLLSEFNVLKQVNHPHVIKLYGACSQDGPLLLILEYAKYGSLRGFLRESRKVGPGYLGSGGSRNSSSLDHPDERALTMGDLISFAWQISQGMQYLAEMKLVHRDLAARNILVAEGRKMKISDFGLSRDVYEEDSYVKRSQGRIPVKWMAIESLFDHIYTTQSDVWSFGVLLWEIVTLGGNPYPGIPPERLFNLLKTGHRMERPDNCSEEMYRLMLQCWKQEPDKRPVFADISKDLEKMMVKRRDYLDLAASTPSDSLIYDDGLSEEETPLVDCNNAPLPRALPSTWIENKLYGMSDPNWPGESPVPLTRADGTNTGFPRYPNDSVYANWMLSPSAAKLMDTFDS
For test [9] the test system is unchanged. The note with it: at 1 µM.
For test [10], the system named is Proto-oncogene tyrosine-protein kinase receptor Ret (Homo sapiens), P07949 [Y791F]. The note with it: at 0.1 µM.
Chain of Proto-oncogene tyrosine-protein kinase receptor Ret (Homo sapiens), P07949 [Y791F] (P07949 whole entry Y791F): as the sequence (P07949 whole entry V804L) above, with Y791F, L804V counted along it

Chain of Proto-oncogene tyrosine-protein kinase receptor Ret (Homo sapiens) (P07949 whole entry): as the sequence (P07949 whole entry V804L) above, with L804V counted along it
Chain of Platelet-derived growth factor receptor beta (Homo sapiens) (P09619 whole entry): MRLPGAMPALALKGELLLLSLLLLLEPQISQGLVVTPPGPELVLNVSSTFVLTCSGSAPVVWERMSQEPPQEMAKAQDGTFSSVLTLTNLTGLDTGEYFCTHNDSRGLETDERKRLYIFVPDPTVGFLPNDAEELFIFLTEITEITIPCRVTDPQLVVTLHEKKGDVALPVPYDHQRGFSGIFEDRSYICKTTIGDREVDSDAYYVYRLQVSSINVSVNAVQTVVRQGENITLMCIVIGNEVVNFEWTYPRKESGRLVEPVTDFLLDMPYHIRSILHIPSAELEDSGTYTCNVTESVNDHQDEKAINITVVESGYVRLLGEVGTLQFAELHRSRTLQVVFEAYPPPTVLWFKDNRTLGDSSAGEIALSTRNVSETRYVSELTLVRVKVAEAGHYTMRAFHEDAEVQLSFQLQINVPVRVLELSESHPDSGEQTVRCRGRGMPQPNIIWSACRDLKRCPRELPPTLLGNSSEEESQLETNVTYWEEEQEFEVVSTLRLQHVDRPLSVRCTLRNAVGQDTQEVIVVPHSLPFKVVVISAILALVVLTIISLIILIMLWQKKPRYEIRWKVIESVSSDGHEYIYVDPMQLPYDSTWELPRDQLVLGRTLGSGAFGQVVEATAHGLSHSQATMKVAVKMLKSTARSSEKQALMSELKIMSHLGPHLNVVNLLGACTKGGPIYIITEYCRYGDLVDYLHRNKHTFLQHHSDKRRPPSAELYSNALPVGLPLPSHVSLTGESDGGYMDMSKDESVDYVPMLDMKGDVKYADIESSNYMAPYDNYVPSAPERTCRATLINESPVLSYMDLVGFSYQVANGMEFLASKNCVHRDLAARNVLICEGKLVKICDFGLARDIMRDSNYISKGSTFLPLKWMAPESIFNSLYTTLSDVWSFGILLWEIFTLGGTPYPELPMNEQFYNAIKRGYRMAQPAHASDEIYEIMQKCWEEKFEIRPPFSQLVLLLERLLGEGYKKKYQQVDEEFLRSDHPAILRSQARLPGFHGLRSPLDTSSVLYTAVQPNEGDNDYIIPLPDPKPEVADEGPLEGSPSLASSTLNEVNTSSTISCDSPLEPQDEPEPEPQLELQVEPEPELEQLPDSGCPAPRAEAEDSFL
Chain of Protein-tyrosine kinase 2-beta (Homo sapiens) (Q14289 whole entry, looked up): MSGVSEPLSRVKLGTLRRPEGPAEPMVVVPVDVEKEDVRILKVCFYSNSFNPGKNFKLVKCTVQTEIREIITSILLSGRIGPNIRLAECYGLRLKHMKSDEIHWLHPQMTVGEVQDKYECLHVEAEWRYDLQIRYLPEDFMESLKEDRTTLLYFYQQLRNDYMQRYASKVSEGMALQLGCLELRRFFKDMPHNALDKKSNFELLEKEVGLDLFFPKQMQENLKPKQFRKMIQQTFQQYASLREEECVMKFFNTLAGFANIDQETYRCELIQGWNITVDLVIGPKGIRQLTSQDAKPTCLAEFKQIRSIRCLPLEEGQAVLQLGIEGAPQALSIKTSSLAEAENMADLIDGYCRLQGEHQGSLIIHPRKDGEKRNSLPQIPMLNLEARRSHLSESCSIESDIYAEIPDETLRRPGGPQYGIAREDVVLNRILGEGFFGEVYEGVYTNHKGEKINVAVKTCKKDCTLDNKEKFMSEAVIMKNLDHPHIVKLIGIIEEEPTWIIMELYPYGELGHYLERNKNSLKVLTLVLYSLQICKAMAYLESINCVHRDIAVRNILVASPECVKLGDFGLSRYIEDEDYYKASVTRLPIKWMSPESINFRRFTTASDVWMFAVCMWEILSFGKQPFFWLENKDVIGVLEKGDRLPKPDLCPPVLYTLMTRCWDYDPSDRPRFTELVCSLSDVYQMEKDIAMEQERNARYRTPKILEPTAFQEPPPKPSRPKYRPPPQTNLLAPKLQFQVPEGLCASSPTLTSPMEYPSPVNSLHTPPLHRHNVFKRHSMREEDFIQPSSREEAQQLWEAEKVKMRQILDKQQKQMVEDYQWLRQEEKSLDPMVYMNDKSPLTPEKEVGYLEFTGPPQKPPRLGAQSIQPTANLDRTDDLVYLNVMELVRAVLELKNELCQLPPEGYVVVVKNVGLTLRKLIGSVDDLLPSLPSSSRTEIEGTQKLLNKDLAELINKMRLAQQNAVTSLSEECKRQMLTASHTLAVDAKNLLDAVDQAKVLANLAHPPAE
Chain of Tyrosine-protein kinase FRK (Homo sapiens) (P42685 whole entry): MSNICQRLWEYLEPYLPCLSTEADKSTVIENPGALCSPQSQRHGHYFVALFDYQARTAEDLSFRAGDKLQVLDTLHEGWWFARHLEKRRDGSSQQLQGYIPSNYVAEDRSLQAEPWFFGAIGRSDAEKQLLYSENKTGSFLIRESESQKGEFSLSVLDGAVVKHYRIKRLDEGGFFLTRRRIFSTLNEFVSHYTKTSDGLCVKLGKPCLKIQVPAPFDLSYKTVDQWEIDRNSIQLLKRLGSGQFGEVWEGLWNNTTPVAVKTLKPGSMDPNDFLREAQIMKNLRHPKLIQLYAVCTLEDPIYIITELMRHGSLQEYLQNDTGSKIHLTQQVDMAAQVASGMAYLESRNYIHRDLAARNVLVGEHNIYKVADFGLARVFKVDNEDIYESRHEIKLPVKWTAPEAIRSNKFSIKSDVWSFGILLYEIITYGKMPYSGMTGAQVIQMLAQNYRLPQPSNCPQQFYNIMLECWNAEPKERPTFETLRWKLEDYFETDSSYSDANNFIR

On to `NC(=O)Cc1ccccc1Oc1nccc(-c2c(-c3ccc(F)cc3)ncn2C2CCNCC2)n1`, for which the inhibition was 5.76% in test [1]; 1.11% in test [2]; 3.64% in [3]; 5.56% in test [4]; 3.38% in test [5]; 5.79% in [6]. Further, the inhibition came out at 3.25% in [7], 2.51% in [8], 0.95% in [9] and 3.81% in [10].

In the case of `COc1ccc(C2=C(N3CCc4ccccc43)C(=O)NC2=O)cc1`, the inhibition in [1] worked out at 12.1%; in test [2] it was 2.66%; in test [3] it was 0.27%; in [4], 11.7%; in test [5], 16%; in test [6], 9.66%. For the same compound, the inhibition in test [7] amounted to 6.15%; in test [8] it was 5.21%; in test [9] it was 7.12%; in test [10] it was 6.21%.

`Cc1ccc(NC(=O)c2ccoc2)cc1-c1ccc(C(=O)NCC2CC2)cc1`: the inhibition in test [1] was -0.8%; in test [2], 0.1%; in test [3] it was 2.51%; in test [4], 0.3%; in test [5], -0.07%; in test [6], 5.24%. For the same compound, the inhibition in [7] turned out to be 0.04%; in test [8] it was 1.71%; in test [9], 2.38%; in [10], 1.45%.

On to `C[C@@H](Oc1cc(-n2cnc3ccc(OCC4CCN(C)CC4)cc32)sc1C(N)=O)c1ccccc1Cl`, for which the inhibition in test [1] amounted to 84.7%; in test [2] it was 3.53%; in [3], 3.93%; in [4], 5.71%; in test [5], 13.7%; in test [6] it was 6.25%. The inhibition in test [7] was found to be 18.2%; in test [8], 5.76%; in [9], 16.7%; in test [10], 8.22%.

Regarding `O=C(Nc1n[nH]c2nc(-c3ccc(O)cc3)c(Br)cc12)C1CC1`, the inhibition in test [1] amounted to 41.3%; in test [2] it was 14.7%; in test [3], 2.41%; in test [4], 9.91%; in test [5], 18.5%; in [6] it was 11.8%. Also, the inhibition in [7] was 28.1%; in test [8], 5.98%; in test [9] it was 21%; in test [10], 12.1%.

For `COc1ccc2ncn(-c3cc(O[C@H](C)c4ccccc4Cl)c(C(N)=O)s3)c2c1`, the inhibition is 18.7% in [1]; 3.26% in test [2]; 4.73% in test [3]; 6.17% in [4]; 9.58% in [5]; 9.64% in test [7]. Further, the inhibition was 2.37% in test [8], 7.27% in test [9] and 5.2% in [10].

In the case of `COc1cc(Nc2ncc(-c3ccccc3)o2)cc(OC)c1OC`, the inhibition in test [1] was 74.2%; in [2] it was 0.5%; in test [3], 4.26%; in [4] it was -6.53%; in [5], 5.39%; in [6] it was 2.33%. For the same compound, the inhibition in test [7] amounted to 15.5%; in test [8] it was 1%; in test [9], 16.2%; in test [10] it was 0.66%.

For `O=C(Nc1n[nH]c2nc(-c3ccco3)ccc12)C1CC1`, the inhibition came out at 5.96% in [1]; 0.93% in [2]; 1.05% in [3]; 1.43% in test [4]; 0.04% in test [5]; 8.2% in [6]. Besides, the inhibition in test [7] stood at 9.6%; in test [8] it was 4.51%; in test [9], 8.22%; in test [10] it was 4.94%.

As for `NC(=O)c1cc(-c2ccc(F)cc2)cc(-c2ccncc2)c1N`, the inhibition in test [1] is 5.05%; in [2], 1.66%; in [3], 1.82%; in test [6] it was 6.04%; in test [7] it was 1.69%; in test [8], 2.31%. The results for the inhibition in test [9] and in test [10] were 2.03% and 4.64%, respectively.

In the case of `CCC(=O)Nc1ccc(C)c(-c2ccc(C(=O)NCC3CC3)cc2)c1`, the inhibition came to 0.71% in test [1]; 2.5% in test [2]; 2.55% in [3]; 11.8% in test [4]; 6.44% in test [5]; 7.45% in test [6]. The inhibition in [7] is 6.85%; in [8], 1.64%; in test [9], 2.22%; in test [10] it was 4.76%.

For the compound `CN(C)CCOc1ccc(-c2cc(-c3ccc4c(c3)CCC4=NO)c(-c3ccncc3)o2)cc1`, the inhibition in test [1] was 9.14%; in test [2] it was -1.02%; in test [3], 0.49%; in test [4], -7.75%; in test [5] it was 0.57%; in test [6] it was 3.54%. In addition, the inhibition in [7] was 1.85%; in test [8], 0.61%; in test [9], 1.37%; in [10], -1.98%.

Regarding `CCc1cccc(CC)c1/C=C/c1cncc(C(=O)NC)c1`, the inhibition in test [1] came to 9.24%; in test [2] it was 0.72%; in [3] it was 2.05%; in test [4] it was 4.52%; in test [5], 5.62%; in test [6], 6.73%. The results for the inhibition in test [7], in test [9] and in test [10] were 7.18%, 3.16% and 5.49%, respectively.

As for `C#Cc1cccc(Nc2ncnc3ccc(OCCCCNCCS(C)(=O)=O)cc23)c1`, the inhibition in [1] stood at 20.5%; in test [2], 5.22%; in [3], 4.16%; in test [4], 12.1%; in test [5] it was 10.3%; in test [6] it was 14.3%. Moreover, the inhibition turned out to be 18.9% in [7], 4.06% in [8], 11.9% in [9] and 17.9% in test [10].

As for `O=C(Nc1n[nH]c2cc(-c3cc(F)ccc3F)ccc12)C1CC1`, the inhibition came to 14.1% in test [1]; 2.44% in test [2]; 0.71% in test [3]; 9.57% in test [4]; 10.3% in test [5]; 6.14% in test [6]. In addition, the inhibition was determined as 10.3% in [7], 3.33% in [8], 2.9% in test [9] and 7.68% in test [10].

On to `COc1ccc2cc(-c3c(-c4ccncc4)nc(-c4ccc(S(C)(=O)=O)cc4C)n3C)ccc2c1`, for which the inhibition in [1] is 13.2%; in test [2], 3.55%; in [3] it was 2.3%; in [4] it was 12.8%; in test [5], 12.4%; in test [6], 4.93%. Further, the inhibition in [7] came to 22.2%; in [8] it was 2.68%; in [9] it was 4.41%; in [10] it was 3.67%.

Take `CN(C)CCCNc1nccc(-c2c(-c3ccc(F)cc3)nn3cc(C(F)(F)F)ccc23)n1`: the inhibition is 14.1% in [1]; -0.09% in [2]; 1.37% in [3]; -1.38% in test [4]; 1.42% in [5]; 7.28% in test [6]. For the same compound, the inhibition in test [7] was found to be 10.8%; in test [8] it was 8.31%; in test [9] it was 21.7%; in test [10], 10.9%.

As to `c1ccc(Oc2ccc(Nc3ncc(-c4ccccc4)o3)cc2)cc1`, the inhibition was 10.3% in [1]; -0.25% in [2]; 1.21% in [3]; 6.6% in test [4]; 8.05% in test [5]; 5.96% in test [6]. The inhibition in [7] was 3.49%; in [8], 4.18%; in [9], 6.54%; in test [10], 5.06%.

In general, inhibition refers to the relative decrease from the control value, in per cent.

For the origin of these results see ChEMBL document CHEMBL1961873, “Compounds: GSK PKIS; Assays: Nanosyn kinase panel” (2012).
